The entries come from a sample that favours hits as a whole.
CHX counter – counter-screen for Shiga toxin inhibitors: cycloheximide protein synthesis inhibition; actives 12% (n = 300,000); AID 2314; max response, %; cell reporter, cycloheximide protein synthesis inhibition counterscreen; in the data active = max response mostly above about 13%, no sharp cut-off; inactive = mostly below about 14%; note: read at 38.3 µM for the half of the compounds with a filed dose; 0% is about no effect
AmpC inh detg – blocks E. coli AmpC beta-lactamase in detergent assay | P00811 | AmpC hydrolysis of nitrocefin, absorbance 480 nm, 0.01% Triton | Potency, µM (series often up to 114 µM), without a hit: at the highest dose activity change, negative = inhibition, usual class: inhibitors | actives 0.041% (n = 370,000) | AID 485294;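 note: potency is the fitted concentration of half-maximal effect; 0% = no-compound wells and -100% = no-enzyme wells; nearly all actives have a fitted effect of over 25% in size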
Target sequence (P00811 whole entry, looked up): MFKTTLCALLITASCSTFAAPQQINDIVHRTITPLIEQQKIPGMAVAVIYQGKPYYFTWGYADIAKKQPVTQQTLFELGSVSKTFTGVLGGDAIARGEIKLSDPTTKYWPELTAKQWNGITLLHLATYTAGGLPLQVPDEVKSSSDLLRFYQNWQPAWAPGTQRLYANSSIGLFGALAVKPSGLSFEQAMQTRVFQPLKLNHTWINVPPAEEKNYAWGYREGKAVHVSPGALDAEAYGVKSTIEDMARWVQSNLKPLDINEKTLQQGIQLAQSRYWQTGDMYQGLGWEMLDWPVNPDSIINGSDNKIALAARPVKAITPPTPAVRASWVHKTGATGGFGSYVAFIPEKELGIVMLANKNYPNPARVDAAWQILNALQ
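AmpC (5.3 nM in the dispensed reagent) in 20 mM phosphate pH 7.0 with 0.01% (detergent screen) or 0.0001% Triton X-100 was preincubated with compounds for 15 min at room temperature. Nitrocefin was then added from an 800 uM solution, and hydrolysis was followed at 480 nm.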
AmpC no deterg – inhibitors of E. coli AmpC beta-lactamase without detergent. P00811. AmpC nitrocefin hydrolysis, absorbance 480 nm, 0.0001% Triton. Potency, µM (top dose mostly 57.1 µM), without a hit: top-dose activity change, negative = inhibition, usual class: inhibitors. actives 0.52% (n = 330,000). AID 485341;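 note: potency is the fitted concentration of half-maximal effect; plate controls were no compound for no effect and no enzyme for full effect; nearly all actives have a fitted effect of over 20% in size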
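AmpC (5.3 nM in the dispensed reagent) in 20 mM phosphate pH 7.0 with 0.01% (detergent screen) or 0.0001% Triton X-100 was preincubated with compounds for 15 min at room temperature. Nitrocefin was then added from an 800 uM solution, and hydrolysis was followed at 480 nm.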
NS1 function inh – blocks influenza NS1 protein function. Potency, µM (top dose mostly 46.1 µM), for the others: top-dose activity, positive = more growth. actives 0.4% (n = 270,000). AID 2326; calls by dose curve; note: potency is the fitted concentration of half-maximal effect; actives are rising curves; nearly all actives have a fitted effect of over 50% in size
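S. cerevisiae expressing influenza A NS1, grown in glucose, washed, then diluted 1:100 into pH 6.0 -URA galactose medium with 23 nl compound. Growth recovery read as OD600; NS1-free strain serves as control.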
Shiga inhibitor – Shiga toxin inhibition. Vero cells, Shiga toxin protein synthesis inhibition reporter. inhibition, % at 38.7 µM. actives 9.2% (n = 290,000). AID 2315; in the data active = inhibition mostly above about 28%, no sharp cut-off; inactive = mostly below about 43%; note: 0% is about no effect
Starred values were filed as active, the others as inactive; u = inconclusive; x = not tested or not shown; + = active, no number; [ ] = another dose, or the depositor's remark. Unless noted, calls come from the whole dose curve; as a rule, active = well fitted curve in the direction sought with a large enough effect; inconclusive = small, poorly fitted or top-dose-only effect, or another doubt; inactive = no such curve, though single readings can be large; an effect the other way counts as inactive or inconclusive.

SMILES | CHX counter | AmpC inh detg | AmpC no deterg | NS1 function inh | Shiga inhibitor
O=C(CSc1nnc(-c2ccc(Cl)s2)o1)N1CCOCC1 | 15 | -15% | 7% | u | 62*
CCCC(=O)N1N=C(c2ccccc2)CC1c1cn(C)c2ccccc12 (stereo not drawn) | 27* | u | 11% | -25% | 42
COc1ccc(/C=C2\CN(Cc3ccccc3)C/C(=C\c3ccc(OC)c(O)c3)C2=O)cc1O | 14* | -9% | -15% | 15% | -5
CCOc1ccc(CNc2cc(C)nc3nc(-c4cccc(C)c4)nn23)cc1OC | x | 22% | x | x | x
O=C(Nc1ccc(C(=O)N2CCOCC2)cc1)Nc1cccc(Cl)c1 | 44* | u | -28% | -6% | 65*
CCCc1cc(=O)[nH]c(SCC(=O)Nc2ccc(C)cc2)n1 | -3 | -2% | -15% | -2% | -19
O=C(Nc1ccc2[nH]ccc2c1)c1cccs1 | 27* | -10% | -24% | -43% | 55*
CCOC(=O)Nc1ccc2nc3n(c(=O)c2c1)CCCCC3 | 31* | -7% | -7% | x | 45*
O=C(COC(=O)c1ccc2c(c1)OCCO2)Nc1ccc(F)cc1F | x | x | -26% | x | x
COc1cc(O)oc1C=Nc1ccc(C(F)(F)F)cc1 | 42* | -4% | -6% | -4% | 34*
O=C(OCc1ccccc1)N1CCOCCOCCN(C(=O)OCc2ccccc2)CCOCCOCC1 | -8 | -1% | 237% | -24% | -12
COc1cccc(OCC(=O)N2CCCc3ccccc32)c1 | 37* | 2% | -13% | -11% | 26
Brc1ccc(-c2noc(-c3ccccn3)n2)o1 | 45* | -8% | -24% | -33% | 81*
N#CCSc1nc2c(cc1C#N)CCCC2 | 30* | -4% | -25% | -63% | 57
CCCC(NC(=O)C(C)Sc1nnnn1C1CC1)c1ccccc1 (stereo not drawn) | x | -1% | -13% | x | x
O=C(Nc1ccc2nc3n(c(=O)c2c1)CCCCC3)c1ccccc1[N+](=O)[O-] | 16 | -6% | -29% | -10% | 16
CC(C)(C)OC(=O)N1CCC(c2nnc(SCc3ccccc3F)o2)CC1 | x | 0% | x | x | x
CCOC(=O)c1sc(NC(=O)c2nc3nc(C)cc(C(F)F)n3n2)c(C(=O)OC(C)C)c1C | x | 17% | x | x | x
Cc1ccccc1OCC(=O)N1CCCc2ccccc21 | 33* | 2% | -11% | -30% | +
Nc1nn(-c2ccccc2)c2ccc([N+](=O)[O-])cc12 | 26* | -2% | -24% | -30% | 34
Cc1ccc(NC(=O)CCC(=O)NNC(=S)Nc2ccc(F)cc2F)cc1C | 11 | -9% | 116% | 13% | 4
CNC(=O)c1c(NC(=O)c2cccc(C)c2)sc2c1CCC2 | 32* | -8% | 74% | 0% | 71*
CCOC(=O)c1c(S(=O)(=O)NCC(=O)N2CCN(c3ccc(F)cc3)CC2)c(C)n(C)c1C | 1 | 2% | 117% | -10% | 10
COc1cccc(-n2c(C)nnc2SCC(=O)Nc2ccccc2N2CCOCC2)c1 | -4 | u | 57% | -2% | 14
O=C(Nc1cccc(F)c1)c1ccc(-c2ccccc2Cl)o1 | 66* | -5% | -2% | -77% | 105*
SMILES | CHX counter | AmpC inh detg | AmpC no deterg | NS1 function inh | Shiga inhibitor
O=C(NCc1ccccc1)C1CCCN(C(=O)Nc2ccccc2)C1 (stereo not drawn) | 11* | 2% | -13% | -11% | 53
CCOC(=O)c1ccc(NC(=O)c2nn(CC)cc2Br)cc1 | 35* | -11% | -5% | -32% | 53*
CCOc1ccccc1Oc1ncnc2c1oc1ccccc12 | x | 9% | x | x | x
CN(C(=O)c1cc(-n2cnnc2)ccc1Cl)c1ccccc1 | 17* | -2% | -5% | 21% | 43*
N=c1ccn(CC(=O)c2ccc(-c3ccccc3)cc2)cc1 | -1 | -5% | 22% | -5% | -5
O=C(NC1CCCCC1)c1cc(-c2ccc(Cl)cc2)on1 | -2 | -1% | -21% | 6% | -4
CC(C)(C)c1ccc(-c2nc(C#N)c(NCCCn3ccnc3)o2)cc1 | 9 | 1% | 125% | 4% | 10
O=C(Nc1ccc(Br)cc1)N1CCCCC1 | 42* | -3% | -8% | -8% | 140*
CN1CCN(C(=O)CCN2C(=O)c3ccccc3S2(=O)=O)CC1 | x | -20% | -16% | x | x
CC(=O)c1ccc(OCc2cc(C(=O)N3CCC(Oc4ccccc4C)CC3)no2)cc1 | 90* | 0% | 59% | 16% | 143*
Cc1cccc(NC(=O)C(=O)NCC2CCCO2)c1 (stereo not drawn) | 43* | -5% | -15% | -4% | 51*
O=C(CC1CS(=O)(=O)CC1CC(=O)Nc1ccc2c(c1)OCCO2)Nc1ccc2c(c1)OCCO2 (stereo not drawn) | 51* | -6% | -16% | 3% | 107*
Oc1ccc(Nc2nc(Cl)nc(NCc3ccco3)n2)cc1 | 34* | -14% | -38% | u | 38
COc1ccc(C2(c3ccc(OC)cc3)NC(=O)N(CC(=O)N(C)c3ccccc3)C2=O)cc1 | 51* | 5% | 41% | 10% | 72*
O=C(Nc1ccc(N2CCOCC2)cc1)c1ccc(Cl)nc1 | -1 | -6% | -27% | 4% | -13
Cc1c(/C(O)=C2\C(=O)C(=O)N(CCN(C)C)C2c2cccs2)cnn1-c1ccccc1 (stereo not drawn) | 19* | 0% | -19% | -3% | 16
O=C(c1ccc(F)cc1)C1CCN(C(=S)NCC2CCCO2)CC1 (stereo not drawn) | 6 | 0% | 32% | -1% | 19
CC(C)CCNC(=O)CCCc1ccccc1 | 8 | -5% | 8% | 1% | 44
COC(=O)c1ccc2nc(-c3ccc(S(C)(=O)=O)cc3)cn2c1 | 59* | u | -17% | x | 85
Cc1csc(NC(=O)C2CCCCC2)n1 | 24* | -11% | -13% | -1% | x
Cc1cc(C)c(NC(=O)c2cc3c(=O)n4ccccc4nc3n2C)c(C)c1 | x | 4% | x | x | x
CC1CN(CC(=O)Nc2nc3ccccc3s2)CC(C)O1 (stereo not drawn) | 12* | -13% | 0% | 2% | 57
Fc1cccc(CNc2ncnc3ccc(-c4cccnc4)cc23)c1 | x | u | -34% | x | x
CCOc1ccc(NC(=O)Nc2cc(-c3ccccc3)sc2C(=O)OC)cc1 | 5 | -8% | -20% | 15% | 3
O=C(/C=C/c1ccco1)Nc1ccccn1 | 36* | -8% | -18% | -3% | 43*
SMILES | CHX counter | AmpC inh detg | AmpC no deterg | NS1 function inh | Shiga inhibitor
COc1ccc(CCNC(=O)c2cc(Nc3ccccc3)nc3ccccc23)cc1OC | x | 0% | x | x | x
O=C(C[n+]1cccc(Br)c1)c1ccc(-c2ccccc2)cc1 | 22* | 1% | -6% | -1% | 34
COc1cccc(/C=N/NC(=O)CCc2ccccc2)c1 | 11 | -14% | -25% | -7% | -9
Cc1ccc(-c2nnc3c(C(F)(F)F)nc4ccccc4n23)cc1 | -4 | u | 0.14µM* | -2% | 9
NNC(=O)c1ccc(COc2ccc3ccccc3c2)o1 | 19* | 0% | -8% | 15% | 34*
CCc1cccc(C)c1NC(=O)NC1COc2ccccc2C1 (stereo not drawn) | x | 16% | x | x | x
CCOCCCNC(=O)c1cc(=O)[nH]c2ccc(S(=O)(=O)N3CCCC3)cc12 | x | 13% | x | x | x
